Experiments:
Assay in all cases: universal protein binding microarray (PBM); transcription factors of Arabidopsis thaliana; high values mean tight binding
GST-ANAC092(1-176) = molecular target: T1, GST-ANAC092(1-176) (Arabidopsis thaliana, UniProt Q9FKA0 1-176); details: protein: recombinant; tags: GST; chain copies: 2; dsDNA, one strand shown
T1 sequence: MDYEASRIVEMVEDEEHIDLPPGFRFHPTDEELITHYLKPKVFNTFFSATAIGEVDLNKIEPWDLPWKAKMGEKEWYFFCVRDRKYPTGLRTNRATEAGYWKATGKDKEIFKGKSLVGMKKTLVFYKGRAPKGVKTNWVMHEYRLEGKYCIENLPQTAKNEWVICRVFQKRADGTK
In short: (§1)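 Binding is expressed as the normalised enrichment score (E-score). Proteins carrying a GST tag, whether NAC-domain, full-length or DNA-binding-domain forms, were induced in cells, and zinc acetate was added for zinc-finger proteins. After purification on glutathione–Sepharose 4B and quantification by A280 or anti-GST western blot, each was applied in duplicate at 200 to 500 nM final to custom all-10-mer Agilent 4 × 180K arrays made double-stranded by primer extension. Gapped and ungapped 8-mers were scored.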

GST-ANAC019 NAC domain = molecular target: T2, GST-ANAC019 NAC domain (Arabidopsis thaliana, UniProt Q9C932 14-162); details: protein: recombinant; tags: GST; chain copies: 2; dsDNA, one strand shown
T2 sequence: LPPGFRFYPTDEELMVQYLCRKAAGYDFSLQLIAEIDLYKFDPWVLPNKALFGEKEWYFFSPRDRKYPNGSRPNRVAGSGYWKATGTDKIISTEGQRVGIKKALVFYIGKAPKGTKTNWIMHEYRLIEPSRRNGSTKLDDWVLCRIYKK
In short: as §1

GST-ANAC055(1-171) = molecular target: T3, GST-ANAC055(1-171) (Arabidopsis thaliana, UniProt Q9LDY8 1-171); details: protein: recombinant; tags: GST; chain copies: 2; dsDNA, one strand shown
T3 sequence: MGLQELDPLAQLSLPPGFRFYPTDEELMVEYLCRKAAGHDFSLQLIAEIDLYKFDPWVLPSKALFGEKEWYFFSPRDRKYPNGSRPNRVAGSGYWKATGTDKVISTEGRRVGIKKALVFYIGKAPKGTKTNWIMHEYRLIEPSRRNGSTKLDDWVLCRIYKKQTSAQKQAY
In short: as §1

GST-ATAF1 NAC domain = molecular target: T4, GST-ATAF1 NAC domain (Arabidopsis thaliana, UniProt Q39013 7-158); details: protein: recombinant; tags: GST; chain copies: 2; dsDNA, one strand shown
T4 sequence: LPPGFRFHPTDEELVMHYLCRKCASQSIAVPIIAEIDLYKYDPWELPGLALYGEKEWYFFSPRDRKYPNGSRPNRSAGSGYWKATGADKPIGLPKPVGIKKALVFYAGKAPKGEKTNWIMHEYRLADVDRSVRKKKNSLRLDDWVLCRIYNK
In short: as §1

[1] = molecular target: T5, GST-ANAC092(1-285) full length (Arabidopsis thaliana, UniProt Q9FKA0 1-285); details: protein: recombinant; tags: GST; chain copies: 2; dsDNA, one strand shown
T5 sequence: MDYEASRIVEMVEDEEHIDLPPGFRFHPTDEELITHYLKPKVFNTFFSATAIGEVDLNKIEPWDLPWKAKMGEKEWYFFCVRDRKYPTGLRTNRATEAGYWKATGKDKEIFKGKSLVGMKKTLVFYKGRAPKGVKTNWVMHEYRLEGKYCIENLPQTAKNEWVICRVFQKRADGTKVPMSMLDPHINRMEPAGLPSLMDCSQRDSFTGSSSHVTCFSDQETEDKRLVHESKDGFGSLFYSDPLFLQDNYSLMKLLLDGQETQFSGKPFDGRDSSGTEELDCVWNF
In short: as §1

GST-NAP(1-166) = molecular target: T6, GST-NAP(1-166) (Arabidopsis thaliana, UniProt O49255 1-166); details: protein: recombinant; tags: GST; chain copies: 2; dsDNA, one strand shown
T6 sequence: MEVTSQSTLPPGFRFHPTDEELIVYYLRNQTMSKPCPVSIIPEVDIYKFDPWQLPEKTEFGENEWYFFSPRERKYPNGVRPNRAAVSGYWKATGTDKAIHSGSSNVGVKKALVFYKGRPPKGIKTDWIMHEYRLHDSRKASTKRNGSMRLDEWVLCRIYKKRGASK
In short: as §1

GST-NST2(1-184) = molecular target: T7, GST-NST2(1-184) (Arabidopsis thaliana, UniProt Q9M274 1-184); details: protein: recombinant; tags: GST; chain copies: 2; dsDNA, one strand shown
T7 sequence: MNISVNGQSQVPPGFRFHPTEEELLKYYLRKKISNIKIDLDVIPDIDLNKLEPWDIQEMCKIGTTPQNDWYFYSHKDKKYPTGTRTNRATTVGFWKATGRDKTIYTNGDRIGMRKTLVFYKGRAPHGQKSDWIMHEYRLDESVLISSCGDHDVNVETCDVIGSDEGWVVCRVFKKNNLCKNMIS
In short: as §1

GST-VND3 NAC domain = molecular target: T8, GST-VND3 NAC domain (Arabidopsis thaliana, UniProt Q9FH59 12-162); details: protein: recombinant; tags: GST; chain copies: 2; dsDNA, one strand shown
T8 sequence: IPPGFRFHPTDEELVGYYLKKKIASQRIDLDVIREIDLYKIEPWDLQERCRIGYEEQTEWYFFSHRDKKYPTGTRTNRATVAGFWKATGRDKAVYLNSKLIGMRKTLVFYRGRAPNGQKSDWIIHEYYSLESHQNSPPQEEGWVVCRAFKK
In short: as §1

GST-VND7 NAC domain = molecular target: T9, GST-VND7 NAC domain (Arabidopsis thaliana, UniProt Q9C8W9 9-158); details: protein: recombinant; tags: GST; chain copies: 2; dsDNA, one strand shown
T9 sequence: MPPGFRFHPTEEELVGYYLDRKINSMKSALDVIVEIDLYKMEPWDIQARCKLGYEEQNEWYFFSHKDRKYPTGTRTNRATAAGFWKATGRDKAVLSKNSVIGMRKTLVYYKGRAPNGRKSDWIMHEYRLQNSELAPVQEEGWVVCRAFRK
In short: as §1

GST-WRKY1(266-371) = GST-WRKY1(266-371) (Arabidopsis thaliana, UniProt Q9SI37 266-371); details: protein: recombinant; tags: GST; dsDNA, one strand shown
Chain of GST-WRKY1(266-371) (Q9SI37 266-371): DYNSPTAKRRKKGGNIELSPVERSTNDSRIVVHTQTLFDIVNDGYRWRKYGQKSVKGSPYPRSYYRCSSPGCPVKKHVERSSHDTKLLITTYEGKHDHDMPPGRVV
In short: as §1

GST-NTL6(1-168) = GST-NTL6(1-168) (Arabidopsis thaliana, UniProt Q9SCK6 1-168); details: protein: recombinant; tags: GST; chain copies: 2; dsDNA, one strand shown
Chain of GST-NTL6(1-168) (Q9SCK6 1-168): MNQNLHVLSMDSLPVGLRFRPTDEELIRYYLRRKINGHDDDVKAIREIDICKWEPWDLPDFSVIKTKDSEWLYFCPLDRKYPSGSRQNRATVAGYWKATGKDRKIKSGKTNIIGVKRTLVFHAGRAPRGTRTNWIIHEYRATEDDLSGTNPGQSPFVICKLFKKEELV
In short: as §1

GST-NTL8 NAC domain = molecular target: T10, GST-NTL8 NAC domain (Arabidopsis thaliana, UniProt Q9XIN7 14-156); details: protein: recombinant; tags: GST; chain copies: 2; dsDNA, one strand shown
T10 sequence: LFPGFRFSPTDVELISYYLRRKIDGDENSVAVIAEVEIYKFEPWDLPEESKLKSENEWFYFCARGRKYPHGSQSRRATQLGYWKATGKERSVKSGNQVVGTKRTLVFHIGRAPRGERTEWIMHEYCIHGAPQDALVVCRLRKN
In short: as §1

GST-SND1(1-203) = molecular target: T11, GST-SND1(1-203) (Arabidopsis thaliana, UniProt Q9LPI7 1-203); details: protein: recombinant; tags: GST; chain copies: 2; dsDNA, one strand shown
T11 sequence: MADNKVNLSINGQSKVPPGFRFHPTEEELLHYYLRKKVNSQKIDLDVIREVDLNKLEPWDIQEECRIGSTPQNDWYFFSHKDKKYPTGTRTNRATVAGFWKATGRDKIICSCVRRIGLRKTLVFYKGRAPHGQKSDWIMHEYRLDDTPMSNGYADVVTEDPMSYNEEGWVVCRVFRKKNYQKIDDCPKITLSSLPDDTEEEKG
In short: as §1

Sequence | binding signal (GST-ANAC092(1-176)) [E-score] | binding signal (GST-ANAC019 NAC domain) [E-score] | binding signal (GST-ANAC055(1-171)) [E-score] | binding signal (GST-ATAF1 NAC domain) [E-score] | binding signal [1] [E-score] | binding signal (GST-NAP(1-166)) [E-score] | binding signal (GST-NST2(1-184)) [E-score] | binding signal (GST-VND3 NAC domain) [E-score] | binding signal (GST-VND7 NAC domain) [E-score] | binding signal (GST-WRKY1(266-371)) [E-score] | binding signal (GST-NTL6(1-168)) [E-score] | binding signal (GST-NTL8 NAC domain) [E-score] | binding signal (GST-SND1(1-203)) [E-score]
ACACGACT | 0.104 | 0.411 | 0.364 | 0.336 | 0.171 | 0.179 | 0.19 | 0.309 | 0.265 | 0.312 | – | – | –
AAAGGTAA | – | – | 0.192 | – | 0.0772 | 0.0527 | 0.199 | – | – | – | 0.262 | 0.402 | 0.124
CACACGCC | 0.396 | 0.207 | 0.124 | 0.145 | 0.428 | – | 0.134 | – | – | – | – | – | 0.119
GCACTCAA | 0.391 | – | – | 0.0807 | 0.426 | – | 0.196 | – | – | – | – | 0.0643 | 0.263
GTCAACGA | – | – | – | – | – | – | – | 0.0713 | 0.104 | 0.486 | – | – | –
GGGGGTAA | – | – | – | – | 0.166 | – | – | – | – | – | 0.147 | 0.403 | 0.229
CACGCTAG | 0.389 | 0.115 | 0.101 | – | 0.426 | 0.0849 | 0.156 | – | – | – | – | – | 0.218
CTGGCGTA | 0.371 | 0.106 | 0.0635 | – | 0.396 | – | 0.203 | – | – | – | – | – | 0.409
ACGCCACC | 0.456 | 0.145 | 0.0815 | 0.262 | 0.472 | 0.0741 | 0.276 | – | – | – | – | – | 0.408
AAGTCAAA | 0.0569 | 0.084 | – | 0.16 | – | 0.102 | 0.0885 | 0.0889 | 0.106 | 0.488 | 0.135 | – | –
CTTTTGAC | 0.158 | – | 0.114 | 0.168 | 0.0903 | – | – | 0.12 | 0.101 | 0.448 | 0.0997 | – | –
GTATTGAC | 0.0776 | – | 0.0594 | – | 0.147 | 0.121 | – | 0.0734 | 0.0877 | 0.455 | – | – | –
GCACGCGA | 0.287 | – | – | – | 0.429 | – | 0.191 | – | – | – | – | – | 0.286
CACGCCAG | 0.385 | 0.0856 | – | – | 0.429 | – | – | – | – | – | – | – | 0.178
CTAAGGAA | 0.125 | – | – | – | 0.128 | – | 0.144 | – | – | – | 0.47 | 0.246 | 0.306
GAGGAAAC | 0.0974 | – | – | 0.0627 | 0.0772 | 0.0571 | – | – | – | – | – | 0.465 | 0.099
ACGGCAGT | 0.207 | 0.418 | 0.311 | 0.212 | 0.263 | 0.0813 | 0.138 | 0.342 | 0.238 | 0.0779 | – | – | –
AAGACCAA | – | 0.0878 | 0.172 | 0.105 | 0.124 | – | 0.18 | 0.151 | 0.124 | 0.42 | 0.18 | – | –

— paper PMC4081100, “A DNA-binding-site landscape and regulatory network analysis for NAC transcription factors in Arabidopsis thaliana”
